# Results reported in PubChem BioAssay (EPA / NIEHS).
# Records with an inconclusive call do not appear. The source made the active and inactive calls. How the source made its calls: active means hit-call score of the fitted dose curve at least 0.9, where 1 is the maximum; inconclusive means response in the unintended direction; inactive means score below 0.9.
# Molecular target: human Adenosine A1 Receptor (AdoRA1), ADORA1 (gene 134) (UniProt P30542)
# Experiment: NVS_GPCR_hAdoRA1: NovaScreen (NVS) G Protein-Coupled Receptor Assay for human Adenosine A1 Receptor (AdoRA1) (AID 2283254)
# Experimental: NVS_GPCR_hAdoRA1 is a biochemical, single-readout assay that uses extracted gene-proteins from Human cortical membranes in a tissue-based cell-free assay. Measurements were taken 1 hour after chemical dosing in a 96-well plate.NVS_GPCR_hAdoRA1 is one of one assay component(s) measured or calculated from the NVS_GPCR_hAdoRA1 assay. It is designed to make measurements of radioligand binding, a form of binding reporter, as detected with scintillation counting signals by Filter-based radiodetection technology.Data from the assay component NVS_GPCR_hAdoRA1 was analyzed into 1 assay endpoint. This assay endpoint, NVS_GPCR_hAdoRA1, was analyzed in the positive analysis fitting direction relative to DMSO as the negative control and baseline of activity. Using a type of binding reporter, loss-of-signal activity can be used to understand changes in the binding as they relate to the gene ADORA1. Furthermore, this assay endpoint can be referred to as a primary readout, because the performed assay has only produced 1 assay endpoint. To generalize the intended target to other relatable targets, this assay endpoint is annotated to the gpcr intended target family, where the subfamily is rhodopsin-like receptor.
# Binding assays used specific radioligands (tritiated, iodinated) with non-radioactive competitive displacement ligands in agonist or antagonist protocols (as indicated) and various reference compounds and inhibitors to titrate specific binding to receptors and transporters. Most enzyme assays (CYPs, kinases, phosphatases, proteases, HDACs) used recombinant protein and specific substrates (fluorescence mostly, some colorimetric and radioactive) and inhibitors, followed by a biochemical separation of substrate and product. All assays for the biochemical HTS were initially run in duplicate at a single concentration (10 uM for CYP450 assays and 25 uM for all others). […] Each assay was run with positive and negative controls, and concurrent controls on every plate. The follow-up (secondary) screen tested active chemical-pairs in concentration series, as well as a few additional assays not tested in the primary screen, some selected negative inactives, and several cases re-run in the concentration series for confirmatory purposes.
# Chain of human Adenosine A1 Receptor (AdoRA1), ADORA1 (gene 134) (P30542 whole entry, looked up): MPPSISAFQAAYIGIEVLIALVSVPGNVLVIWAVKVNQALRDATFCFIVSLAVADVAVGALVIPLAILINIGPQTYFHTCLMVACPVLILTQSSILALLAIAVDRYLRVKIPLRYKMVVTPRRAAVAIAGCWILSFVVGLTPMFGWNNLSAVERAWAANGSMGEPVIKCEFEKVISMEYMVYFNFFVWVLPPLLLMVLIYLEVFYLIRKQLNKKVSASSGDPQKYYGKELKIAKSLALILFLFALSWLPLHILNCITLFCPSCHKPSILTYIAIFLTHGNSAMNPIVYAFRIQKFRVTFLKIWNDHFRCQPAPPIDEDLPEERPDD
Compound,AC50,outcome
CCCCOC(=O)c1ccc(O)cc1,11.7 µM (active),
CCOC(=O)O[C@H](C)OC(=O)c1ccc2c(c1)cc(C(=O)NC1CCN(C(C)C)CC1)n2Cc1cc(-c2ccc(Cl)s2)on1,15.9 µM (active),
O=C1c2ccccc2C(=O)N1CCc1noc(-c2ccc(CN3CCCCCC3)s2)n1,,inactive
CCN(CC)C(=O)c1cc(S(=O)(=O)Cc2ccccc2)c(N2CCC(c3ccccc3)CC2)cc1N(CC)CCN(C)C,6.22 µM (active),
Cc1cc(F)ccc1-c1cc(N2CC[C@@H](O)[C@H]2CO)ncc1N(C)C(=O)C(C)(C)c1cc(C(F)(F)F)cc(C(F)(F)F)c1,20.4 µM (active),
CN(C[C@@H](CC[N+]12CCC(C3CCCCC3)(CC1)CC2)c1ccc(Cl)c(Cl)c1)C(=O)c1cc(C(F)(F)F)cc(C(F)(F)F)c1,16.7 µM (active),
CCCOC(=O)c1cc(O)c(O)c(O)c1,14.4 µM (active),
CCCCCCCCOC(=O)c1cc(O)c(O)c(O)c1,12.4 µM (active),
O=C(O)Cc1cc(I)c(Oc2ccc(O)c(I)c2)c(I)c1,,inactive
COc1cc(C(=O)NC2CCN(C)CC2)ccc1Nc1ncc2c(n1)N(C1CCCC1)CC(F)(F)C(=O)N2C,4.71 µM (active),
CCCCCCCCCC(=O)O,,inactive
CN(C)C(=O)C1(N2CCCCC2)CCN(CC[C@@]2(c3ccc(Cl)c(Cl)c3)CN(C(=O)c3ccccc3)CCO2)CC1,,inactive
NCc1cccc(C2CCN(C(=O)c3ccc(C#Cc4ccccc4F)o3)CC2)c1,15.8 µM (active),
Cc1occc1C(=O)Nc1ccc(C(=O)N2CCC(F)(F)/C(=C\C(=O)N3CCC(N4CCCCC4)CC3)c3ccccc32)cc1,3.24 µM (active),
O=c1c(-c2ccc(O)cc2)coc2cc(O)cc(O)c12,,inactive
Oc1ccc2ccccc2c1,,inactive
COc1cccc([C@H](O)C2CCN(CCc3ccc(F)cc3)CC2)c1OC,,inactive
CN(C)c1ccc(C(=C2C=CC(=[N+](C)C)C=C2)c2ccc(N(C)C)cc2)cc1,10.5 µM (active),
Cc1oc2c(NC(=O)c3c(Cl)cccc3Cl)cccc2c1C(C)(C)O,,inactive
CC/C(=C(/CC)c1ccc(O)cc1)c1ccc(O)cc1,4.81 µM (active),
